# Experimental data taken from PubChem BioAssay (EPA / NIEHS).
# Results filed as inconclusive are left out. Activity calls are given as the source filed them. The calls were made as follows, unless noted: active = hit-call score of the fitted dose curve at least 0.9, where 1 is the maximum; inactive = score below 0.9.
# Columns and labels:
# [1] = ATG_M_06_TRANS: Attagene TRANS-FACTORIAL HepG2 Assay for M06 Transcription Factor (Internal Marker) (AID 2282983; active = hit-call score of the fitted dose curve at least 0.9, where 1 is the maximum;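 also: reporter transcript level by RT-PCR then capillary electrophoresis fluorescence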); conditions: HepG2 Attagene TRANS M06 internal marker reporter
# How it was run: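 Read-out: fluorescent reporter cDNA fragments resolved by capillary electrophoresis after RT-PCR and HpaI cut. Source cells were HepG2 carrying transfected multi-reporter GAL4 constructs, dosed 24 h. Increase over DMSO control analysed.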
# [2] = ATG_M_32_TRANS: Attagene TRANS-FACTORIAL HepG2 Assay for M32 Transcription Factor (Internal Marker) (AID 2282984; active = hit-call score of the fitted dose curve at least 0.9, where 1 is the maximum;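 also: transcript level of a background control reporter unit measured by RT-PCR and capillary electrophoresis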); conditions: HepG2 Attagene TRANS M32 internal marker reporter
# How it was run: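 Internal background reporter in transfected HepG2: after 24 h chemical exposure, RNA reverse-transcribed, reporter cDNA amplified, fluorescently labelled and HpaI-cut, then sized by capillary electrophoresis. Gain of signal fitted against DMSO control.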
# [3] = target: Nuclear receptor subfamily 4 group A member 2 (Homo sapiens) (UniProt P43354); assay: ATG_NURR1_TRANS: Attagene TRANS-FACTORIAL HepG2 Assay for human Nuclear Receptor Related Protein 1 (NURR1) (AID 2282985; active = hit-call score of the fitted dose curve at least 0.9, where 1 is the maximum); conditions: HepG2 Attagene TRANS reporter, mRNA readout
# Chain of Nuclear receptor subfamily 4 group A member 2 (Homo sapiens) (P43354 whole entry, looked up, the tested form may be a part): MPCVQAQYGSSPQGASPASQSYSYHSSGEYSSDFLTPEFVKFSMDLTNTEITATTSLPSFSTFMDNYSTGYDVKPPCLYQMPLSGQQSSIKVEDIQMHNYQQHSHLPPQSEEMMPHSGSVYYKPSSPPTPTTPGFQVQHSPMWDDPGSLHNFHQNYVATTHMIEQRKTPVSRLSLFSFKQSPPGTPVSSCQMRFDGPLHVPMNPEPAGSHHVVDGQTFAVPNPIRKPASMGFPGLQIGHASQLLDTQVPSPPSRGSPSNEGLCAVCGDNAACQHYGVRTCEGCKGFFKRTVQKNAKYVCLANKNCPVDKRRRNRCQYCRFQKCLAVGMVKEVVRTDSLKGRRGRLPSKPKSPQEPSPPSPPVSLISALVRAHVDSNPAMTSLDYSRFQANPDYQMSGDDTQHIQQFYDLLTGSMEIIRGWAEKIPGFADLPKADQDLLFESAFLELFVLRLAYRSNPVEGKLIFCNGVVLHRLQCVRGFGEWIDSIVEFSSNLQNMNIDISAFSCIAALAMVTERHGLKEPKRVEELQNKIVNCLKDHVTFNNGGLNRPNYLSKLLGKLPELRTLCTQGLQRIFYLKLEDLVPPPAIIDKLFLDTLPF
# How it was run: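 Reporter transcript induction, measured by RT-PCR with fluorescent labelling, HpaI digestion and capillary electrophoresis, after 24 hr dosing of human HepG2 cells transiently expressing an exogenous NR-Gal4 fusion with GAL4-UAS-driven reporters; DMSO as baseline.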
# [4] = target: Transcriptional activator Myb (Homo sapiens) (UniProt P10242); assay: ATG_Myb_CIS: Attagene CIS-FACTORIAL HepG2 Assay for human Myeloblastosis (Myb) Proto-Oncogene Transcription Factor (AID 2282986); conditions: HepG2 Attagene CIS-FACTORIAL Myb reporter transcription; actives raise or lower the signal
# Chain of Transcriptional activator Myb (Homo sapiens) (P10242 whole entry, looked up): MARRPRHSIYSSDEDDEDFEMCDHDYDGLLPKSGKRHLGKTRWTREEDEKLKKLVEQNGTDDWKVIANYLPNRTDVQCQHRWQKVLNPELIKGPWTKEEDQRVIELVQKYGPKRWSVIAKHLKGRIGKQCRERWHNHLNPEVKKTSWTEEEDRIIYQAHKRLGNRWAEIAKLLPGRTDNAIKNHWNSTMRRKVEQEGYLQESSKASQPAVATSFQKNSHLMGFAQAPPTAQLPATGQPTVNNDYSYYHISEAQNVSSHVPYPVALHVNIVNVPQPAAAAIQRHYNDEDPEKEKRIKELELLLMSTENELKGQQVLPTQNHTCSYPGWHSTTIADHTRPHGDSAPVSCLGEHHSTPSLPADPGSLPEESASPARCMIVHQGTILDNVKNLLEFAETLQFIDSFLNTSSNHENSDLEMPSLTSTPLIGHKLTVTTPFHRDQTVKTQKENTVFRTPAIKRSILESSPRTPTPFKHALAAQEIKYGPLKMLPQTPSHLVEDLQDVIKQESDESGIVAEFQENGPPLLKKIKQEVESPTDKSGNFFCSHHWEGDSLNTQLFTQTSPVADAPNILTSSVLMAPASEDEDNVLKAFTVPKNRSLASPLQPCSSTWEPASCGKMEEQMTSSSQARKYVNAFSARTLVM
# How it was run: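 Using HepG2 liver cells bearing transiently transfected cis-promoter reporter constructs, the assay measures induction or loss of reporter mRNA after 24 hours of dosing. Detection used fluorescently labeled RT-PCR products separated by capillary electrophoresis.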
# [5] = target: Nuclear respiratory factor 1 (Homo sapiens) (UniProt Q16656); assay: ATG_NRF1_CIS: Attagene CIS-FACTORIAL HepG2 Assay for human Nuclear Respiratory Factor 1 (NRF1) Orphan Gene (AID 2282987); conditions: HepG2 NRF1 cis-element reporter, Attagene multiplex; actives raise or lower the signal
# Chain of Nuclear respiratory factor 1 (Homo sapiens) (Q16656 whole entry, looked up): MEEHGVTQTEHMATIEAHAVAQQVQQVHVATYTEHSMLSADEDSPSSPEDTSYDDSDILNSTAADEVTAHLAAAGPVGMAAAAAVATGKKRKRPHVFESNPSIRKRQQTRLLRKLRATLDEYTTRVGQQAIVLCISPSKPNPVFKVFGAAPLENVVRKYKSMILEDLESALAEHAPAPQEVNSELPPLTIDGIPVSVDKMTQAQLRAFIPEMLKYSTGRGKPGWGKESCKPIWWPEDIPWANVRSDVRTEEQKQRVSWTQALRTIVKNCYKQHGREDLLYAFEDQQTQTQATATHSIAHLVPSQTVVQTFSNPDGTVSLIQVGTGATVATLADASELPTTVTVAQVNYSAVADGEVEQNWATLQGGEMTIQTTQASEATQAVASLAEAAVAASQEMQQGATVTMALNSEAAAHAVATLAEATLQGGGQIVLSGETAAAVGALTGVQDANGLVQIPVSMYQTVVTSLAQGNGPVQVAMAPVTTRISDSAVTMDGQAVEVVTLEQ
# How it was run: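 Reporter mRNA induction or loss in HepG2 cells after 24 h dosing; cis-regulated reporter constructs report endogenous transcription-factor activity. Quantified by RT-PCR/capillary electrophoresis fluorescence, DMSO-referenced.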
# [6] = ATG_NFI_CIS: Attagene CIS-FACTORIAL HepG2 Assay for human Nuclear Factor I (NFI) (AID 2282989); conditions: HepG2 cis-regulatory reporter, NFI response element transcription; actives raise or lower the signal
# How it was run: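 Cells: human liver HepG2, transiently transfected with promoter-regulated reporter transcription units. Exposure 24 h. Detection: fluorescent RT-PCR products separated by capillary electrophoresis, normalised to DMSO negative control.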
# [7] = target: Myc proto-oncogene protein (Homo sapiens) (UniProt P01106); assay: ATG_Myc_CIS: Attagene CIS-FACTORIAL HepG2 Assay for human Myelocytomatosis (Myc) Proto-Oncogene Transcription Factor (AID 2282990); conditions: HepG2, Attagene cis-reporter transcription factor activity; actives raise or lower the signal
# Chain of Myc proto-oncogene protein (Homo sapiens) (P01106 whole entry, looked up, the tested form may be a part): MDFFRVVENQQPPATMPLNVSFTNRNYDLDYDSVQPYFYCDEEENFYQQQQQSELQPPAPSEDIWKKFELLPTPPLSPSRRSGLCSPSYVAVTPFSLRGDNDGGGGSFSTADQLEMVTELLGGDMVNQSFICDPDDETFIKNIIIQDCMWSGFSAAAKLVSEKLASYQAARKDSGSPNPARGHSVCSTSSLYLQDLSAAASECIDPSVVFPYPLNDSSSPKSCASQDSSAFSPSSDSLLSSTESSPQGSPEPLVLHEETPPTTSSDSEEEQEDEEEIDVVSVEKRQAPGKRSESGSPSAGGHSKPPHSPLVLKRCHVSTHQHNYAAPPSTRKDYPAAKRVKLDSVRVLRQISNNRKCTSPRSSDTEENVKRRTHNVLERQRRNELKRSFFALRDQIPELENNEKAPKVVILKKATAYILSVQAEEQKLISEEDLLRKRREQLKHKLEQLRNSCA
# How it was run: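 After 24 h chemical treatment of HepG2 cells carrying multiplexed cis-regulated reporter constructs, reporter transcripts quantified by RT-PCR and capillary electrophoresis of fluorescent fragments. Gain or loss fitted against DMSO baseline.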
# [8] = ATG_NF_kB_CIS: Attagene CIS-FACTORIAL HepG2 Assay for human Nuclear Factor Kappa B (NF-kB) (AID 2282991); conditions: HepG2 Attagene cis-factorial NF-kB reporter mRNA; actives raise or lower the signal
# How it was run: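 DMSO served as negative control and baseline for bidirectional curve fitting. Transiently transfected HepG2 cells were dosed for 24 h, then reporter transcripts were measured by RT-PCR with capillary electrophoresis detection.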
# [9] = ATG_Oct_MLP_CIS: Attagene CIS-FACTORIAL HepG2 Assay for human Octamer-Binding Transcription Factor (Oct) (AID 2282993); conditions: HepG2 Attagene cis-factorial Oct reporter, mRNA; actives raise or lower the signal
# How it was run: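 HepG2, transient MRTU transfection, cis promoter elements; 24 h dosing; RT-PCR/CE fluorescence read-out of reporter mRNA; fit both directions vs DMSO.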
# [10] = BSK_3C_TissueFactor: BioMAP Diversity Plus: 3C Assay for Tissue Factor Biomarker Activity (AID 2282997); conditions: BioMAP 3C HUVEC, tissue factor biomarker readout; actives raise or lower the signal
# How it was run: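 HUVEC, 3C system, 24 h post-dose; Tissue Factor by ELISA; bidirectional fit vs DMSO baseline.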
# [11] = BSK_3C_uPAR: BioMAP Diversity Plus: 3C Assay for Urokinase-type plasminogen activator receptor (uPAR) Biomarker Activity (AID 2282998); conditions: BioMAP 3C HUVEC, uPAR biomarker ELISA; actives raise or lower the signal
# How it was run: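 A multiplexed primary-cell system built on human umbilical vein endothelium was used, with chemical present for 24 h before reading. Cell-surface uPAR was detected by ELISA; signal change in either direction counted against DMSO.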
# [12] = BSK_4H_Eotaxin3: BioMAP Diversity Plus: 4H Assay for Eotaxin 3 Biomarker Activity (AID 2283000); conditions: primary human endothelial cells (HUVEC); actives raise or lower the signal;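 as to outcome: CCL26 protein level quantified by ELISA in parallel with SRB cytotoxicity check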
# How it was run: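 Readout is Eotaxin-3 (CCL26) level by ELISA in primary human umbilical vein endothelial cells harvested 24 h after chemical exposure; activity fitted in both directions against DMSO control.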
# [13] = target: human Peroxisome Proliferator-activated Receptor alpha (PPARa), PPARA (gene 5465) (UniProt Q07869); assay: ATG_PPARa_TRANS: Attagene TRANS-FACTORIAL HepG2 Assay for human Peroxisome Proliferator-activated Receptor alpha (PPARa) (AID 2283001; active = hit-call score of the fitted dose curve at least 0.9, where 1 is the maximum;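 as to AC50: potency for gain of reporter signal over DMSO so agonist or activator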)
# Chain of human Peroxisome Proliferator-activated Receptor alpha (PPARa), PPARA (gene 5465) (Q07869 whole entry, looked up, the tested form may be a part): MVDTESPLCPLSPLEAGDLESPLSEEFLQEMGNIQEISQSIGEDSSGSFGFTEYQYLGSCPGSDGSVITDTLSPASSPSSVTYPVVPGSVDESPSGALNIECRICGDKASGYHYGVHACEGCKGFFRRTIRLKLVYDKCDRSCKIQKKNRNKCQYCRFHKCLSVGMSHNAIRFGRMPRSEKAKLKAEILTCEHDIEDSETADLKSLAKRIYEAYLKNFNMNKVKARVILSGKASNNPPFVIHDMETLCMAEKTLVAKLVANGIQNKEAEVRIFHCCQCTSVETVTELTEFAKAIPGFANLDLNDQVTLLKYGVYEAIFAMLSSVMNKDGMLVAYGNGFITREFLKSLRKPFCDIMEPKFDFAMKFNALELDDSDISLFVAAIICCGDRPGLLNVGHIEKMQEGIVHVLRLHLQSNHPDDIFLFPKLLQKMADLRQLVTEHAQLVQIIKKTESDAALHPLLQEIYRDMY
# How it was run: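 Reporter transcripts quantified by RT-PCR plus capillary electrophoresis after 24 h treatment, fitted upward relative to DMSO. Cells: human HepG2 transiently carrying multiple GAL4-UAS reporter units driven by NR-Gal4 chimeras.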
# [14] = read-out: Intercellular Adhesion Molecule 1 (ICAM1), ICAM1 (gene 3383); assay: BSK_3C_ICAM1: BioMAP Diversity Plus: 3C Assay for Intercellular Adhesion Molecule 1 (ICAM1) Biomarker Activity (AID 2283003); conditions: primary human endothelial cells (HUVEC); actives raise or lower the signal
# How it was run: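 ELISA readout of ICAM1 in human umbilical vein endothelial cells in the 3C system, taken 24 h post-dose. Gain or loss of signal versus DMSO was fitted in both directions, with SRB total-protein staining run in parallel.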
# [15] = ATG_NRF2_ARE_CIS: Attagene CIS-FACTORIAL HepG2 Assay for human Nuclear Factor Erythroid 2 Related Factor 2 (NFR2) response to Antioxidant Response Elements (ARE) (AID 2282992); conditions: HepG2 Attagene ARE/NRF2 reporter, transcription factor activity; actives raise or lower the signal;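 as to AC50: reporter mRNA level measured by RT-PCR and capillary electrophoresis fluorescence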
# How it was run: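 Endogenous transcription factor activity in human liver HepG2 cells is tracked via a cis-element-driven reporter within a multiplexed set. mRNA induction is read by RT-PCR and capillary electrophoresis after 24 h, with DMSO as baseline.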
# [16] = target: human Peroxisome Proliferator-activated Receptor delta (PPARd), PPARD (gene 5467) (UniProt Q03181); assay: ATG_PPARd_TRANS: Attagene TRANS-FACTORIAL HepG2 Assay for human Peroxisome Proliferator-activated Receptor delta (PPARd) (AID 2283002; active = hit-call score of the fitted dose curve at least 0.9, where 1 is the maximum)
# Chain of human Peroxisome Proliferator-activated Receptor delta (PPARd), PPARD (gene 5467) (Q03181 whole entry, looked up, the tested form may be a part): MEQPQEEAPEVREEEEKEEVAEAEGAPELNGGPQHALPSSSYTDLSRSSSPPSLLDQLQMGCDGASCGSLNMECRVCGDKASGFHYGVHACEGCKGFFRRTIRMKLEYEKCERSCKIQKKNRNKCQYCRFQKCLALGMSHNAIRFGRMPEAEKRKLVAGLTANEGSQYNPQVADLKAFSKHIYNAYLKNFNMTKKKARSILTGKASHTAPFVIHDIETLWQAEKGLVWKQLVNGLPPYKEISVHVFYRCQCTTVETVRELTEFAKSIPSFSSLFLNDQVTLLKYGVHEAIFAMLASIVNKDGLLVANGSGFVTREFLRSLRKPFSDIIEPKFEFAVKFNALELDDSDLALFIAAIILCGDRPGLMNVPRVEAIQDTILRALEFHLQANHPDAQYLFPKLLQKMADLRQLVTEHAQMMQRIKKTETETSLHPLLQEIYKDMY
# How it was run: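 Read-out is induced reporter mRNA, quantified by RT-PCR with fluorescent labelling and capillary electrophoresis after 24 h dosing. Cells are HepG2 transiently carrying multiple GAL4-UAS reporter units driven by exogenous NR-GAL4 chimeras; DMSO serves as baseline.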
# [17] = target: Hepatocyte nuclear factor 4-alpha (Homo sapiens) (UniProt P41235); assay: ATG_HNF4a_TRANS: Attagene TRANS-FACTORIAL HepG2 Assay for human Hepatocyte Nuclear Factor 4 alpha (HNF4a) (AID 2282982; active = hit-call score of the fitted dose curve at least 0.9, where 1 is the maximum); conditions: HepG2 HNF4a transactivation reporter, mRNA readout
# Chain of Hepatocyte nuclear factor 4-alpha (Homo sapiens) (P41235 whole entry, looked up, the tested form may be a part): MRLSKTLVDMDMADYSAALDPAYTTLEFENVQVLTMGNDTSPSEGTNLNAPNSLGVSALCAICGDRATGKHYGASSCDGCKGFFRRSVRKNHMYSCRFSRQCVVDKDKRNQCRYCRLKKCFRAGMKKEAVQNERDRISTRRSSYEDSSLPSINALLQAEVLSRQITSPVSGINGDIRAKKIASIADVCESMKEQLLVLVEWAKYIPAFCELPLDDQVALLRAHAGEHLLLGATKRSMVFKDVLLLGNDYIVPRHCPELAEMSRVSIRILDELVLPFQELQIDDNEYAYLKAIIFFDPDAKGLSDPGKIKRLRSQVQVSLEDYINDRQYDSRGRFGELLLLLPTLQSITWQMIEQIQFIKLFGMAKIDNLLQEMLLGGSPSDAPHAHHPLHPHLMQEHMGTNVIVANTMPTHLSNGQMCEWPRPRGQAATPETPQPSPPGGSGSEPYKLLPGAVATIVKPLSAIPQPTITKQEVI
# How it was run: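 Activity of an exogenous HNF4a–Gal4 fusion scored as induced GAL4-UAS reporter transcripts after 24 h chemical exposure of transfected human HepG2 cells. Read-out via RT-PCR with 6-FAM labelling and capillary electrophoresis; rise over DMSO baseline.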
# [18] = target: human Retinoic Acid Receptor beta (RARb), RARB (gene 5915) (UniProt P10826); assay: ATG_RARb_TRANS: Attagene TRANS-FACTORIAL HepG2 Assay for human Retinoic Acid Receptor beta (AID 2283004; active = hit-call score of the fitted dose curve at least 0.9, where 1 is the maximum)
# Chain of human Retinoic Acid Receptor beta (RARb), RARB (gene 5915) (P10826 whole entry, looked up, the tested form may be a part): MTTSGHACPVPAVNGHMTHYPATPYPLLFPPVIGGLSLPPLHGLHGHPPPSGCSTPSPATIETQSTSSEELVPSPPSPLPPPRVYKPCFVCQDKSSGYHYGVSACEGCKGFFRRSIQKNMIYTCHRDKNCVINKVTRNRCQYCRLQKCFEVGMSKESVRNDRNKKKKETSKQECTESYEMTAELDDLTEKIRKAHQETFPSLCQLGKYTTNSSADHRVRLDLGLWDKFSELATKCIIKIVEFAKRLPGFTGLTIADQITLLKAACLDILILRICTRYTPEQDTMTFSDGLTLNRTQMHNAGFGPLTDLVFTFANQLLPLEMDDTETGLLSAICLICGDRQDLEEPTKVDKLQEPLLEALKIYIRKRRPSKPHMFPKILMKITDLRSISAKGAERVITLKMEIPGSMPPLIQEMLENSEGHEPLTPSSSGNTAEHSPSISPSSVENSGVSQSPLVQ
# How it was run: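 Readout is reporter mRNA induction: RNA reverse-transcribed, PCR-amplified, FAM-labelled, HpaI-cut and resolved by capillary electrophoresis. Transiently transfected HepG2 cells carrying exogenous NR–Gal4 chimeras were dosed for 24 h; activity fitted upward relative to DMSO.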
# [19] = BSK_3C_VCAM1: BioMAP Diversity Plus: 3C Assay for Vascular cell adhesion molecule 1 (VCAM1) Biomarker Activity (AID 2282999); conditions: BioMAP 3C HUVEC, VCAM1 ELISA, cytokine-stimulated; actives raise or lower the signal
# How it was run: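 Activity fitted in both directions relative to DMSO, with ELISA measurement of the surface marker on primary HUVEC (3C) at 24 h post-treatment; parallel SRB staining (0.1% SRB, TCA-fixed, 560 nm) flagged overt cytotoxicity.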
# [20] = target: Cellular tumor antigen p53 (Homo sapiens) (UniProt P04637); assay: ATG_p53_CIS: Attagene CIS-FACTORIAL HepG2 Assay for human p53 Transcription Factor (AID 2282994); conditions: HepG2 p53 cis-element reporter, Attagene mRNA; actives raise or lower the signal
# Chain of Cellular tumor antigen p53 (Homo sapiens) (P04637 whole entry, looked up, the tested form may be a part): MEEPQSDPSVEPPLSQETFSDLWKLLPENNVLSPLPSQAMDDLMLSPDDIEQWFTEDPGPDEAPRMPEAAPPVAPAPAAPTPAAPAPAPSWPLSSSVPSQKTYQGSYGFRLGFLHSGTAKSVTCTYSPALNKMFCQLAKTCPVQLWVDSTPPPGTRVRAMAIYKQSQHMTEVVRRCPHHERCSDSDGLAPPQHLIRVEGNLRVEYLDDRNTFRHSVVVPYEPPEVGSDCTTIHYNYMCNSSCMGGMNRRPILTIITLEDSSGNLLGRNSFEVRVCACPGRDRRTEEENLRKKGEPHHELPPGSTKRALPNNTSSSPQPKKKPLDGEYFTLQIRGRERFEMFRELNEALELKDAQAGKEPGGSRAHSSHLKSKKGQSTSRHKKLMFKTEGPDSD
# How it was run: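 Steps: transfect HepG2 with multiplexed cis reporter constructs; dose chemicals 24 h; extract RNA, reverse-transcribe, PCR-amplify reporter sequences; FAM-label, HpaI-digest, resolve fragments by CE. Activity fitted both directions relative to DMSO.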
smiles,measurement,setting,value
O=C(O)C1(c2ccc3c(c2)OC[C@H](Cc2ccc(-c4ccccc4)cc2)[C@H]3O)CCCC1,outcome,[1],inactive
same,outcome,[2],inactive
same,outcome,[3],inactive
same,outcome,[4],inactive
same,outcome,[5],inactive
same,outcome,[6],inactive
same,outcome,[7],inactive
same,outcome,[8],inactive
same,outcome,[9],inactive
same,outcome,[10],inactive
same,AC50,[11],29.9 µM (active)
same,outcome,[12],inactive
same,AC50,[13],11 µM (active)
same,outcome,[14],inactive
OC[C@@H](O)[C@H]1O[C@@H]2O[C@H](C(Cl)(Cl)Cl)O[C@@H]2[C@H]1O,outcome,[1],inactive
same,outcome,[2],inactive
same,outcome,[3],inactive
same,outcome,[4],inactive
same,outcome,[5],inactive
same,outcome,[6],inactive
same,outcome,[7],inactive
same,outcome,[8],inactive
same,outcome,[15],inactive
same,outcome,[9],inactive
same,outcome,[13],inactive
CNC(=O)N(C)c1nc2ccccc2s1,outcome,[1],inactive
same,outcome,[2],inactive
same,outcome,[3],inactive
same,outcome,[4],inactive
same,outcome,[5],inactive
same,outcome,[6],inactive
same,outcome,[7],inactive
same,outcome,[8],inactive
same,AC50,[15],14.5 µM (active)
same,outcome,[9],inactive
same,outcome,[13],inactive
same,outcome,[16],inactive
CCN(N=O)C(N)=O,outcome,[17],inactive
same,outcome,[4],inactive
same,outcome,[5],inactive
same,outcome,[6],inactive
same,outcome,[7],inactive
same,outcome,[8],inactive
same,outcome,[15],inactive
same,outcome,[9],inactive
same,outcome,[13],inactive
same,outcome,[18],inactive
O=C(N[C@H]1CN2CCC1CC2)c1ccc2c(c1)OCCO2,outcome,[1],inactive
same,outcome,[2],inactive
same,outcome,[4],inactive
same,outcome,[5],inactive
same,outcome,[6],inactive
same,outcome,[15],inactive
same,outcome,[9],inactive
same,outcome,[10],inactive
same,outcome,[11],inactive
same,outcome,[12],inactive
same,outcome,[14],inactive
CC(C)N(C(=O)CCl)c1ccccc1,outcome,[1],inactive
same,outcome,[2],inactive
same,AC50,[3],149 µM (active)
same,AC50,[4],8.16 µM (active)
same,AC50,[5],49.1 µM (active)
same,AC50,[6],24.3 µM (active)
same,outcome,[7],inactive
same,AC50,[15],2.75 µM (active)
same,AC50,[9],52.8 µM (active)
same,outcome,[10],inactive
same,AC50,[11],20 µM (active)
same,AC50,[19],20 µM (active)
same,AC50,[12],20 µM (active)
same,AC50,[14],25.8 µM (active)
ClCCCCl,outcome,[1],inactive
same,outcome,[2],inactive
same,outcome,[3],inactive
same,outcome,[4],inactive
same,outcome,[5],inactive
same,outcome,[6],inactive
same,outcome,[7],inactive
same,outcome,[8],inactive
same,outcome,[15],inactive
same,outcome,[9],inactive
same,outcome,[20],inactive
same,outcome,[16],inactive
Fc1cccc(Cl)c1CCl,outcome,[1],inactive
same,outcome,[2],inactive
same,outcome,[4],inactive
same,outcome,[5],inactive
same,outcome,[6],inactive
same,outcome,[7],inactive
same,AC50,[15],26.3 µM (active)
same,outcome,[9],inactive
same,outcome,[16],inactive
CN(N=O)c1ccc([N+](=O)[O-])cc1,outcome,[1],inactive
same,outcome,[2],inactive
same,outcome,[3],inactive
same,outcome,[4],inactive
same,outcome,[5],inactive
same,outcome,[6],inactive
same,outcome,[7],inactive
same,outcome,[8],inactive
same,AC50,[15],32.3 µM (active)
same,outcome,[9],inactive
same,outcome,[13],inactive
CC(c1ccccc1)(c1ccc(O)cc1)c1ccc(O)cc1,outcome,[1],inactive
same,outcome,[2],inactive
same,AC50,[3],18.2 µM (active)
same,outcome,[4],inactive
same,outcome,[5],inactive
same,outcome,[6],inactive
same,AC50,[8],14.6 µM (active)
same,AC50,[15],11.1 µM (active)
same,AC50,[9],11.1 µM (active)
same,AC50,[20],16.2 µM (active)
C=CCCl,outcome,[17],inactive
same,outcome,[4],inactive
same,outcome,[5],inactive
same,outcome,[6],inactive
same,outcome,[7],inactive
same,outcome,[8],inactive
same,outcome,[15],inactive
same,outcome,[9],inactive
same,outcome,[13],inactive
same,outcome,[16],inactive
